Potency data for 51 compounds are collected here from PubChem BioAssay AID1347076 (National Center for Advancing Translational Sciences (NCATS), 2019).

About 13,000 (3.2%) of roughly 400,000 compounds were called active. Not shown: some 18% with an inconclusive outcome. The call rests on the fitted dose curve; in most records, active means well fitted cell-killing curve with a large enough effect; inconclusive means small, poorly fitted or top-dose-only effect, or effect the other way; inactive means flat fitted curve, though single readings scatter. The list comes from a sample in which actives are over-represented; it also holds similar structures and randomly drawn compounds. A call without a number means that no potency is given here.
Potency means the concentration at half of the fitted maximal effect.

The test can be described thus: qHTS assay for MDR1-selective chemotherapeutics: Primary screen using the drug-selected MDR subline cells KB-V1. Further: nearly all actives have a fitted effect of over 60% in size. To be noted: KB-V1 MDR cells viability, CellTiter-Glo, 72 h; series mostly up to 46.1 µM. From the text: A prime difficulty in effectively treating cancer is the development of cellular resistance to multiple structurally unrelated anticancer drugs, a phenomenon known as multidrug resistance (MDR). […] Numerous strategies to overcome P-gp-mediated MDR have been explored, including the design of drugs that evade recognition and efflux, and development of inhibitors to block efflux and restore drug accumulation. […] An alternative approach is to exploit resistance by identifying drugs that target MDR cells over the non-resistant parental cells from which they were selected. […] The development of MDR1-selective agents represents a new strategy for resolving multidrug resistance, as it remains a long-standing clinical challenge for cancer chemotherapy.
Our goal is to identify compounds that selectively kill P-gp-expressing MDR cells. We will identify MDR1-selective compounds by comparing toxicity of compounds in the screening library against parental, drug-naive (KB-3-1) adenocarcinoma cells as well as their drug-selected MDR sub-line (KB-V1). The differential toxicity of compounds against these two cell lines will be used to identify MDR1-selective compounds, whose cytotoxicity is potentiated, rather than diminished, by P-gp expression. This assay will be utilized to conduct a quantitative high-throughput screen (qHTS) in collaboration with the NIH Chemical Genomics Center to identify selective agents, and probe hits arising from the screen will be validated using secondary assays and characterized through a well-established follow-up research program. This screen was run against the entire NCGC library collection of about 400,000 compounds.
NIH Molecular Libraries Probe Production Network [MLPCN]
NIH Chemical Genomics Center [NCGC]
PI: Michael Gottesman, National Cancer Institute, NIH
Briefly, 5 microL of media containing either KB-V1 cells (columns 1-2, 4-48) are dispensed into Greiner white, treated solid-bottom 1536-well assay plates (media-only control is added to column 3). Compounds are then transferred via Kalypsys pin tool equipped with 1536-pin array (10 nL slotted pins, V&P Scientific, San Diego, CA). Following addition of compound, the plates are incubated at 37 degrees C for 72 hours. CellTiter-Glo (2.5 µL/well) is then added, and the plates are read in a ViewLux reader (Perkin-Elmer, clear luminescence filter, 1 second exposure, 1x binning) following a 10 minute incubation. All cells are dispensed in DMEM phenol-red free media containing 10% FBS.
Library plates were screened starting from the lowest and proceeding to the highest concentration. Vehicle-only plates, with DMSO being pin-transferred to columns 5-48, will be inserted uniformly at the beginning and the end of each library in order to monitor and record any shifts in the background, which can be affected by reagent dispensers or loss in enzyme activity over time. Screening data will be corrected, normalized, and concentration-effect relationships will be derived by using publicly-available NCGC, NCATS curve fitting algorithms (http://ncgc.nih.gov/pub/openhts).
For `COc1cccc(C(=O)N2C[C@H]3C[C@@H](C2)c2cccc(=O)n2C3)c1`, the Potency entry was “inactive”.
As to `Cc1ccccc1NC(=O)COC(=O)c1cc(C)n(C2CC2)c1C`, the Potency was 13 µM (active).
Under `Cc1cccc(NC(=O)OC2CN3CCC2CC3)c1` (stereo unspecified) stands “inactive”; under `O=c1[nH]c2ccccc2n1C1CCN(C(c2ccnc3ccccc23)c2nnnn2Cc2ccccc2)CC1` (stereo unspecified), “inactive”.
As for `COC(=O)[C@@H]1C(OC(=O)c2ccccc2)CC2CCC1N2C` (stereo partly specified), the Potency entry was “inactive”.
As to `CC(Cc1ccccc1)NCCC(c1ccccc1)c1ccccc1` (stereo unspecified), the Potency was 14.6 µM (active).
With `CCn1cc(CN2CCCC(C(=O)c3cccc(C(F)(F)F)c3)C2)cn1` (stereo unspecified), the Potency result is “inactive”.
As for `CC1([N+](=O)[O-])COP(=O)(Nc2ccc(F)cc2)OC1` (stereo unspecified), the Potency entry was “inactive”.
Then `Cc1nn(-c2ccccc2)c(C)c1NC(=O)COC(=O)Cc1ccccc1`, with “inactive”; and `CCC(C)(O)C(=O)OC1C(=O)OC2CC3C(C)=CC(=O)C(O)C3(C)C3C4(O)OCC23C1C(C)C4O` (stereo unspecified), with 11.6 µM (active).
`O=C1C2CCN(CC2)C1(CO)CO`: the Potency result was “inactive”.
Take `O=C(Nc1cccc2ccccc12)N1CCC2(CC1)OCCO2`: the Potency result was “inactive”.
With `c1ccc(C(CN2CCCCC2)c2ccccc2)cc1`, the Potency result is “inactive”.
With `O=C1CC(=O)N(Cc2ccccc2)C(=O)N1CCCCCCN1C(=O)CC(=O)N(Cc2ccccc2)C1=O`, the Potency entry was “inactive”.
Turning to `C[C@]12CCC3C(CC[C@H]4[C@H](O)[C@H](O)CC[C@]34C)C1CC[C@@H]2O` (stereo partly specified), the Potency result is “inactive”.
`C=C(C)C1(CCCC)C(=O)NC(=S)NC1=O`: the Potency entry was “inactive”.
Consider `CCC(C)n1c(O)c(/C=N/Nc2nc3c(c(=O)n(C)c(=O)n3C)n2C)c(=O)[nH]c1=S` (stereo unspecified), for which the Potency result is “inactive”.
Take `NC(=O)Cn1cc(C(=O)c2ccccc2F)c2ccccc21`: the Potency entry was “inactive”.
As to `Cc1cc(C)c2c(c1)NP(=S)(c1ccccc1)N2` (stereo unspecified), the Potency entry is “inactive”.
In the case of `Cc1cc(C(=O)OCC(=O)Nc2c(F)cccc2F)c(C)n1C1CC1`, the Potency entry was “inactive”.
With `Cc1ccc(Cn2nnnc2CN2CCC(n3nnc4ccccc43)CC2)cc1`, the Potency was 5.8 µM (active).
Then `Cc1ccc(OC(=O)N(C)C[C@@H]2OCc3cnnn3CCCC(=O)N([C@H](C)CO)C[C@@H]2C)cc1`, with “inactive”.
Take `CN1CCN(C(=S)SCC(=O)Nc2ccc(Cl)cc2C(=O)c2ccccc2)CC1`: the Potency is 5.17 µM (active).
Take `O=C(N/N=C/c1c(O)n(Cc2ccccc2)c(=O)[nH]c1=O)c1ccccc1`: the Potency entry was “inactive”.
Turning to `CC/C(=N\NC(=O)c1ccccc1O)c1c(O)n(Cc2ccccc2)c(=O)[nH]c1=O`, the Potency result was “inactive”.
Regarding `Cc1cccc(OP(=O)(Oc2cccc(C)c2)OC(c2ccccc2)C(F)(F)F)c1` (stereo unspecified), the Potency result is “inactive”.
On to `Oc1cc2c(cc1CN1CCN(c3ccccc3)CC1)OCO2`, for which the Potency entry is “inactive”.
With `CCCCCCCCCCCCn1ccc(=N)cc1`, the Potency is 8.2 µM (active).
In the case of `CC(=O)OC1C2(CC3N4C(=O)C5(CO)SSC4(CC31O)C(=O)N5C)OC(C)C(C)(C)C2=O` (stereo unspecified), the Potency is 2.31 µM (active).
Then `C[C@]12CCC3C(CC[C@H]4C[C@@H](O)CC[C@]34C)C1CC[C@@H]2O` (stereo partly specified), with “inactive”; and `Cc1ccc(N2C(=O)NC(=O)C(CCc3ccncc3)(Cc3cccc(Cl)c3Cl)C2=O)cc1` (stereo unspecified), with “inactive”; and `COc1ccc2c(c1)NP(=S)(c1ccccc1)N2` (stereo unspecified), with “inactive”.
For `O=C1NC(=O)C(CCOc2ccccc2)(CCc2ccccc2)C(=O)N1`, the Potency result is “inactive”.
For the compound `CC(=O)NCC1=C(c2ccc3ccccc3c2)C[C@@H]2CC[C@H]1N2Cc1ccco1`, the Potency entry was “inactive”.
`Cn1cc(C(=O)OCC(=O)N2CCCC2)c2ccccc21`: the Potency is 23.1 µM (active).
For the compound `Cc1ccc(-c2cc(C(=O)N3CCC4(CC3)OCCO4)no2)cc1`, the Potency result was “inactive”.
Turning to `CC(C)c1ccc(OCC(=O)N2CCCN(C)CC2)cc1`, the Potency result was “inactive”.
As to `Cc1cc(-c2ccc(N)c(C)c2)ccc1N`, the Potency entry was “inactive”.
Regarding `COc1cc(C(c2c(O)c3ccccc3oc2=O)c2c(C)n(C)n(-c3ccccc3)c2=O)ccc1O` (stereo unspecified), the Potency result is “inactive”.
Then `COc1cc(C(=O)N2Cc3ccc(Br)cc3-n3nncc3C2)cc(OC)c1OC`, with “inactive”; and `CC1CC=CCC12C(=O)NC(=S)NC2=O` (stereo unspecified), with “inactive”.
Regarding `CCC(=NCCCO)c1c(O)n(-c2ccc(OC)cc2)c(=O)[nH]c1=O`, the Potency result was “inactive”.
As to `CCC(=NCc1ccco1)c1c(O)n(Cc2ccccc2)c(=O)[nH]c1=O`, the Potency is 3.66 µM (active).
For the compound `CCOC(=O)CC(SP1(=S)OCC2(CCCCO2)C(C2CCCCO2)O1)C(=O)OCC` (stereo unspecified), the Potency entry is “inactive”.
On to `O=c1[nH]c2ccccc2n1C1CCN(C(c2ccccc2)c2nnnn2Cc2ccccc2)CC1` (stereo unspecified), for which the Potency was 18.4 µM (active).
Take `CCCCC(=O)N/N=C/c1c(O)n(CCC2=CCCCC2)c(=O)[nH]c1=O`: the Potency result was “inactive”.
`O=C(Nc1ccc(Cl)cc1C(=O)c1ccccc1)c1cc(Cl)cc(Cl)c1`: the Potency result is “inactive”.
`CSCCC(c1nnnn1C(C)(C)C)N1CCC(n2c(=O)[nH]c3ccccc32)CC1` (stereo unspecified): the Potency result is “inactive”.
Consider `S=C(NCCc1ccccc1)N1Cc2cc(N3CCOCC3)ccc2-n2nncc2C1`, for which the Potency entry is “inactive”.
Under `CC1CCC(N(C)C2CCN(C)CC2)CC1` (stereo unspecified) stands “inactive”; under `C[C@]12CCC3C(CC[C@H]4C[C@@H](O)CC[C@]34C)C1C[C@@H](O)[C@H]2O` (stereo partly specified), “inactive”.
